From PubChem BioAssay (NCI)
The panel holds about 79,000 compounds, 15% with a hit somewhere; the sample as a whole holds those more often. Values without a mark were called inactive. Activity calls are given as the source filed them. Cut-off read from the data, not from the text of the source: active = growth inhibition above about 70%; inactive = the rest.

How the values were obtained:
[1] = NCI Yeast Anticancer Drug Screen. Data for the rad50 strain (AID 155);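 note: 0% = growth of vehicle-only cultures of the same strain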; details: S. cerevisiae rad50 strain growth inhibition; at 50.0 µM; hits give high values
In short: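 Compounds were tested on a yeast strain with an engineered DNA damage repair alteration; the reported value is growth inhibition normalised to vehicle treatment.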

[2] = NCI Yeast Anticancer Drug Screen. Data for the mec2-1 strain (AID 157); details: S. cerevisiae mec2-1 strain, at 50.0 µM, hits give high values
In short: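 Strain: mec2-1 (DNA repair/cell cycle alteration). Compound exposure, then growth measured; inhibition expressed relative to vehicle.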

[3] = NCI Yeast Anticancer Drug Screen. Data for the sgs1 mgt1 strain (AID 161);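 note: 0% = growth of cultures given vehicle only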; details: S. cerevisiae sgs1 mgt1 strain, at 50.0 µM, hits give high values
In short: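 Test agents were incubated with a DNA-repair-mutant yeast strain. Growth was then read and compared against vehicle-treated controls.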

[4] = NCI Yeast Anticancer Drug Screen. Data for the cln2 rad14 strain (AID 165);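 note: 0% = growth equal to vehicle treated cultures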; details: S. cerevisiae cln2 rad14 strain, at 50.0 µM, hits give high values
In short: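 Compounds are applied to the cln2 rad14 yeast strain, and growth is then compared with that of vehicle-treated cultures to give inhibition.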

[5] = NCI Yeast Anticancer Drug Screen. Data for the bub3 strain (AID 167); details: S. cerevisiae bub3 mutant strain, at 50.0 µM, hits give high values
In short: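 Growth of a checkpoint-deficient yeast mutant is measured after compound exposure. Values represent inhibition relative to vehicle.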

[6] = NCI Yeast Anticancer Drug Screen. Data for the mlh1 rad18 strain (AID 175); details: S. cerevisiae mlh1 rad18 strain growth inhibition; at 50.0 µM; hits give high values
In short: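 Read-out is yeast growth inhibition, calculated against vehicle-only controls. The compound was applied to a strain engineered with DNA damage repair alterations.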

Compound `NC(=O)/N=C/c1c(O)c2ccccc2oc1=O` has a growth inhibition [1] of 9.6%, a growth inhibition [2] of -0.8% and a growth inhibition [3] of -11.6%. For the same compound, the growth inhibition [4] was -3.35%, the growth inhibition [5] was -42% and the growth inhibition [6] was -3.1%.
`Oc1ccc2ccccc2c1/C=N\Sc1ccc(Br)cc1` showed a growth inhibition [1] of 35.1%, a growth inhibition [2] of 37.5% and a growth inhibition [3] of 64.2%. For the same compound, the growth inhibition [4] was 28.5%, the growth inhibition [5] was 32.2% and the growth inhibition [6] was 49.5%.
With `Cc1cccc(C(=O)OCCCl)c1` the growth inhibition [1] was 15.6%, the growth inhibition [2] was -7.5% and the growth inhibition [3] was 8.3%. For the same compound, the growth inhibition [4] was -29.1%, the growth inhibition [5] was 5% and the growth inhibition [6] was 5.2%.
In the case of `CCOC(=O)c1sc(Nc2cc(Cl)ccc2Cl)nc1C`, the growth inhibition [1] was -6.2%, the growth inhibition [2] was -19.6% and the growth inhibition [3] was -9.2%. The growth inhibition [4] was -2%, the growth inhibition [5] was -8.3% and the growth inhibition [6] was -15.1%.
Work on `Cc1ccc(NC(=O)COc2ccc(Cl)cc2)c(C)c1` yielded a growth inhibition [1] of 2.9%, a growth inhibition [2] of 11% and a growth inhibition [3] of 12.8%. For the same compound, the growth inhibition [4] was 9.45%, the growth inhibition [5] was 16.2% and the growth inhibition [6] was 0.75%.
`COC1c2ccccc2CC1(C)C` (centres undefined) gave a growth inhibition [1] of 13.8%, a growth inhibition [2] of 8.8% and a growth inhibition [3] of 5.65%. The growth inhibition [4] was -52.4%, the growth inhibition [5] was 10.3% and the growth inhibition [6] was 9.55%.
Work on `CC(=O)Nc1ccc(S(=O)(=O)N=S(c2ccccc2)c2ccccc2)cc1` yielded a growth inhibition [1] of 14.7%, a growth inhibition [2] of 3.05% and a growth inhibition [3] of 8.45%. The growth inhibition [4] was 10.8%, the growth inhibition [5] was -7.2% and the growth inhibition [6] was -0.25%.
For `C(=NCc1ccccc1)c1ccccc1-c1ccccc1C=NCc1ccccc1`, the growth inhibition [1] was 98% (active), the growth inhibition [2] was 98.7% (active) and the growth inhibition [3] was 98.8% (active). The growth inhibition [4] was 91.8% (active), the growth inhibition [5] was 97.2% (active) and the growth inhibition [6] was 98.1% (active).
With `CC(C(O)c1ccc(Cl)cc1)C(O)(C(F)(F)F)C(F)(F)F` (centres undefined) the growth inhibition [1] was 99.2% (active), the growth inhibition [2] was 99.3% (active) and the growth inhibition [3] was 99.2% (active). For the same compound, the growth inhibition [4] was 99% (active), the growth inhibition [5] was 99% (active) and the growth inhibition [6] was 99.4% (active).
